Measured values as given in the antibiotic and cytotoxicity screens of Wong et al. (2023).
In all, about 39,000 compounds went through this assay and about 1,500 (3.8%) were called active. The sample holds actives, similar compounds and a random draw of the others, so the mix is not that of the screen.

System: HSkMC (human skeletal muscle cells)
Assay: cytotoxicity call (relative viability < 0.9)
Details: 10 µM

Row | Compound | cytotoxicity call
1 | C[C@H]1CN([C@@H](C)CO)C(=O)Cc2cc(NC(=O)Cc3ccccc3)ccc2O[C@@H]1CN(C)C(=O)Nc1cccc2ccccc12 | inactive
2 | C[C@H]1Cc2c(N)nn(C)c2NC1=O | inactive
3 | Cc1ccc(S(=O)(=O)Nc2ccc3c(c2)CC(=O)N([C@H](C)CO)C[C@H](C)[C@@H](CN(C)Cc2ccc(Oc4ccccc4)cc2)O3)cc1 | inactive
4 | C[C@H](CO)N1C[C@H](C)[C@H](CN(C)Cc2ccc(C(=O)Nc3ccccc3N)cc2)Oc2ccc(NC(=O)Cc3cn(C)c4ccccc34)cc2C1=O | inactive
5 | Cc1noc(C)c1NC(=O)N(C)C[C@@H]1Oc2ccc(NC(=O)Cn3cnnn3)cc2CC(=O)N([C@@H](C)CO)C[C@@H]1C | inactive
6 | O=C(C[C@H]1C[C@H]2c3cc(NS(=O)(=O)c4ccc(F)cc4)ccc3O[C@H]2[C@@H](CO)O1)NCc1ccc(Oc2ccccc2)cc1 | active
7 | C[C@@H]1CCCCO[C@@H](CN(C)CC2CCCCC2)[C@@H](C)CN([C@H](C)CO)C(=O)c2cc(NC(=O)Nc3ccc4c(c3)OCO4)ccc2O1 | inactive
8 | C[C@H](CO)N1C[C@H](C)[C@@H](CN(C)Cc2ccc(Oc3ccccc3)cc2)Oc2ccc(NS(=O)(=O)c3ccccc3)cc2C1=O | inactive
9 | COc1ccc2c3c([nH]c2c1)[C@@H](CO)N(C[C@]13CN(C1)S(=O)(=O)C)C(=O)C1CCOCC1 | inactive
10 | COc1ccc(NC(=O)Nc2ccc3c(c2)C(=O)N([C@@H](C)CO)C[C@@H](C)[C@H](CN(C)Cc2ccc(C(=O)O)cc2)OCCCC[C@@H](C)O3)cc1 | inactive
11 | O=C(CNc1ccc2c(c1)oc1ccccc12)c1ccc(F)cc1 | inactive
12 | CC(C)CC#Cc1ccc2c(c1)O[C@@H](CN(C)C(=O)Cc1ccccn1)[C@@H](C)CN([C@H](C)CO)S2(=O)=O | inactive
13 | Cc1noc(C)c1S(=O)(=O)N(C)C[C@H]1Oc2ccc(NS(=O)(=O)c3cn(C)cn3)cc2CC(=O)N([C@@H](C)CO)C[C@@H]1C | inactive
14 | C=CC(=O)N[C@H]1CCCN(CC)C1 | inactive
15 | C[C@H](CO)N1C[C@H](C)[C@@H](CN(C)Cc2ccc(Oc3ccccc3)cc2)Oc2ccc(NS(=O)(=O)c3ccc(Cl)cc3)cc2CC1=O | inactive
16 | C[C@H](CO)N1C[C@H](C)[C@H](CN(C)Cc2ccncc2)Oc2c(NC(=O)Nc3cccc4ccccc34)cccc2C1=O | inactive
17 | C[C@@H]1CN([C@H](C)CO)C(=O)Cc2cc(NC(=O)C3CCCCC3)ccc2O[C@H]1CN(C)Cc1ccc(Cl)c(Cl)c1 | inactive
18 | CC(/C=C/C(=O)NO)=C\c1ccccc1OCc1cn(C[C@@H]2CCCN2S(=O)(=O)c2ccc(C)cc2)nn1 | inactive
19 | C[C@H]1CN([C@@H](C)CO)C(=O)c2cccc(NC(=O)Nc3ccc(C(F)(F)F)cc3)c2O[C@H]1CN(C)Cc1ccc(-c2ccccc2)cc1 | inactive
20 | CC/N=c1\sc(C(=O)OC)cc(=O)n1CC | inactive

Row | Compound | cytotoxicity call
21 | CO[C@H]1C[C@H](O[C@H]2[C@H](C)O[C@@H](O[C@@H]3/C(C)=C/C[C@@H]4C[C@@H](C[C@]5(C=C[C@H](C)[C@@H](C6CCCCC6)O5)O4)OC(=O)[C@@H]4C=C(C)[C@@H](O)[C@H]5OC/C(=C\C=C\[C@@H]3C)[C@]54O)C[C@@H]2OC)O[C@@H](C)[C@@H]1O | inactive
22 | C[C@@H]1CN([C@@H](C)CO)C(=O)Cc2cc(NC(=O)C3CCCCC3)ccc2O[C@H]1CN(C)C(=O)Nc1ccc(C(F)(F)F)cc1 | inactive
23 | CC(=O)N(C)C1(c2ccccc2)CCN(CCC[C@]2(c3ccc(Cl)c(Cl)c3)CCCN(C(=O)c3ccccc3)C2)CC1 | active
24 | C[C@@H]1CN([C@H](C)CO)C(=O)Cc2cc(NC(=O)Nc3ccc(F)cc3)ccc2O[C@@H]1CN(C)Cc1ccc(C(F)(F)F)cc1 | active
25 | C[C@H](CO)N1C[C@H](C)[C@@H](CN(C)C(=O)c2ccccc2)OCCCC[C@H](C)Oc2ccc(NC(=O)Nc3ccccc3)cc2C1=O | inactive
26 | Cc1noc(C)c1NC(=O)Nc1ccc2c(c1)C(=O)N([C@H](C)CO)C[C@@H](C)[C@@H](CN(C)Cc1ccc(Cl)c(Cl)c1)OCCCC[C@H](C)O2 | active
27 | C[C@@H]1CCCCO[C@@H](CN(C)C(=O)Nc2ccccc2)[C@@H](C)CN([C@H](C)CO)C(=O)c2cc(NC(=O)Nc3ccccc3)ccc2O1 | inactive
28 | CC1=C2C/C=C(\C)[C@H](O[C@H]3O[C@@H](CO)[C@@H](O)[C@@H](O)[C@@H]3O)C/C=C(\C)C[C@@H]2OC1=O | inactive
29 | O=C1c2ccccc2C(=O)c2c1ccc(O)c2O | inactive
30 | Cc1noc(C)c1S(=O)(=O)N(C)C[C@H]1Oc2ccc(NC(=O)Cn3cnnn3)cc2C(=O)N([C@H](C)CO)C[C@H]1C | active
31 | C[C@H]1CN([C@@H](C)CO)C(=O)Cc2cc(NC(=O)Nc3ccc(C(F)(F)F)cc3)ccc2O[C@H]1CN(C)Cc1ccc(Oc2ccccc2)cc1 | active
32 | C[C@@H]1CCCCO[C@H](CN(C)Cc2ccc3c(c2)OCO3)[C@H](C)CN([C@H](C)CO)C(=O)c2cc(NC(=O)Nc3cccc4ccccc34)ccc2O1 | active
33 | Cc1noc(C)c1NC(=O)Nc1ccc2c(c1)C(=O)N([C@H](C)CO)C[C@H](C)[C@H](CN(C)Cc1ccncc1)OCCCC[C@@H](C)O2 | inactive
34 | C[C@@H]1CN([C@@H](C)CO)C(=O)c2cc(NC(=O)Nc3ccc(F)cc3)ccc2O[C@H]1CN(C)S(=O)(=O)c1cn(C)cn1 | inactive
35 | C[C@@H]1CN([C@@H](C)CO)C(=O)c2cccc(NC(=O)Nc3ccc(C(F)(F)F)cc3)c2O[C@H]1CN(C)C(=O)Nc1ccc(C(F)(F)F)cc1 | inactive
36 | COc1ccc(NC(=O)N2C[C@H](O)COC[C@@H]3O[C@H](CC(=O)NCc4ccccc4OC)CC[C@H]32)cc1 | inactive
37 | COc1cccc2c1C(=O)c1c(O)c3c(c(O)c1C2=O)C[C@@](O)(C(=O)CO)C[C@@H]3O[C@H]1C[C@H](N)[C@H](O)[C@H](C)O1 | active
38 | C[C@@H]1CCCCO[C@@H](CN(C)C(=O)Nc2ccc(C(F)(F)F)cc2)[C@H](C)CN([C@H](C)CO)C(=O)c2cc(NC(=O)Cc3ccccc3)ccc2O1 | inactive
39 | CCCCOc1cc(C(=O)OCCN(CC)CC)ccc1N.Cl | inactive
40 | C[C@H](CO)N1C[C@H](C)[C@H](CN(C)Cc2ccc(Oc3ccccc3)cc2)Oc2ccc(NC(=O)Nc3ccccc3)cc2CC1=O | inactive

Row | Compound | cytotoxicity call
41 | C[C@H](CO)N1C[C@H](C)[C@@H](CN(C)Cc2ccccc2)OCc2ccccc2-c2c(n(C)c3ccccc23)C1=O | inactive
42 | C[C@@H]1CN([C@@H](C)CO)C(=O)c2cccc(NC(=O)Nc3ccc(F)cc3)c2O[C@@H]1CN(C)Cc1ccc(-c2ccccc2)cc1 | active
43 | C[C@H]1CN([C@@H](C)CO)C(=O)c2cc(NC(=O)Cc3cn(C)c4ccccc34)ccc2O[C@H]1CN(C)C(=O)Nc1cccc2ccccc12 | inactive
44 | O=C(Nc1cccc2cccnc12)[C@H]1[C@@H](c2ccc(Br)cc2)CC(=O)N1C(=O)OCc1ccccc1 | inactive
45 | C[C@@H]1CCCCO[C@@H](CN(C)Cc2ccc(Cl)c(Cl)c2)[C@H](C)CN([C@@H](C)CO)C(=O)c2cc(NS(=O)(=O)c3ccc(Cl)cc3)ccc2O1 | active
46 | C[C@H]1CN([C@@H](C)CO)C(=O)c2cc(NS(=O)(=O)c3ccc(Cl)cc3)ccc2O[C@H]1CN(C)C(=O)Nc1cccc2ccccc12 | inactive
47 | CN1C(=O)CO[C@H]2CN(C(=O)NCc3cccnc3)C[C@@H]21 | inactive
48 | COc1ccc2c3c([nH]c2c1)[C@@H](CO)N(CC1CCCC1)C[C@]13CCN(CC1)C(=O)Nc1cccc(c1)F | inactive
49 | CO[C@H]1CN(C)C(=O)c2ccc(NC(=O)CC(F)(F)F)cc2OC[C@H](C)N(C(=O)C2CCOCC2)C[C@H]1C | inactive
50 | Cc1noc(C)c1NC(=O)Nc1ccc2c(c1)C(=O)N([C@H](C)CO)C[C@H](C)[C@H](CN(C)C(=O)Cc1ccccc1)OCCCC[C@@H](C)O2 | inactive
51 | COc1ccc(NC(=O)Nc2ccc3c(c2)C(=O)N([C@H](C)CO)C[C@H](C)[C@H](CN(C)S(=O)(=O)c2cccs2)OCCCC[C@H](C)O3)cc1 | inactive
52 | Cc1noc(C)c1NC(=O)Nc1cccc2c1O[C@H](CN(C)Cc1ccc(Oc3ccccc3)cc1)[C@@H](C)CN([C@H](C)CO)C2=O | inactive
53 | O=[N+]([O-])c1cc(N(CCO)CCO)ccc1NCCO | inactive
54 | C[C@@H]1CN([C@@H](C)CO)C(=O)Cc2cc(NC(=O)Nc3ccc(F)cc3)ccc2O[C@H]1CN(C)Cc1ccc(Cl)c(Cl)c1 | active
55 | C[C@H]1CN([C@@H](C)CO)C(=O)c2cc(NC(=O)Nc3ccc(C(F)(F)F)cc3)ccc2O[C@H]1CN(C)Cc1ccc(Oc2ccccc2)cc1 | active
56 | C[C@@H]1CCCCO[C@H](CN(C)Cc2ccc(Cl)c(Cl)c2)[C@@H](C)CN([C@@H](C)CO)C(=O)c2cc(NC(=O)Nc3ccc(C(F)(F)F)cc3)ccc2O1 | inactive
57 | COc1ccc(NC(=O)Nc2cccc3c2O[C@@H](CN(C)Cc2ccc(C(F)(F)F)cc2)[C@H](C)CN([C@@H](C)CO)C3=O)cc1 | inactive
58 | COc1ccc2c3c([nH]c2c1)[C@H](CO)N(C[C@]13CN(CCc2ccccc2)C1)C(=O)CN1CCOCC1 | inactive
59 | Cc1ccc(S(=O)(=O)N(C)C[C@H]2Oc3ccc(NC(=O)CCN4CCOCC4)cc3C(=O)N([C@H](C)CO)C[C@@H]2C)cc1 | inactive
60 | CC(C)Cn1cnc2c1c(=O)n(C)c(=O)n2C | inactive
